# Unmarked numbers belong to inactive results.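 How the source made its calls: active = AUC reduced over 20% with Padj below 0.05 in at least 2 of 3 replicates; inactive = otherwise.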
# Columns and labels:
# Experiment in all cases: growth AUC relative to DMSO control (median of replicates) (fraction); higher = more growth (less inhibition), active = hit call of the paper
# Settings in all cases: 20 µM; 24 h
# [1] = tested on: Coprococcus comes
# Outline: (§1)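 Gut bacterial monocultures were grown anaerobically at 37 °C in mGAM, starting at OD600 0.05, with 20 µM compound (1% DMSO) in round-bottom 96-well plates under pierced gas-permeable seals. OD600 was read hourly for 24 h. Area under the growth curve (minimum OD set to 0) was normalised to the plate median of DMSO controls, or to row and column medians on the industrial chemical plate. The value is the median of three biological replicates grown on separate days.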
# [2] = tested on: Escherichia coli ED1a
# Outline: as §1
# [3] = tested on: Escherichia coli IAI1
# Outline: as §1
# [4] = tested on: Eubacterium rectale
# Outline: as §1
# [5] = tested on: Fusobacterium nucleatum subsp. animalis
# Outline: as §1
# [6] = tested on: Lactobacillus gasseri
# Outline: as §1
# [7] = tested on: Lactobacillus paracasei
# Outline: as §1
# [8] = tested on: Odoribacter splanchnicus
# Outline: as §1
# [9] = tested on: Parabacteroides distasonis
# Outline: as §1
# [10] = tested on: Parabacteroides merdae
# Outline: as §1
# [11] = tested on: Roseburia intestinalis
# Outline: as §1
# [12] = tested on: Streptococcus salivarius
# Outline: as §1
Compound,growth AUC [1],growth AUC [2],growth AUC [3],growth AUC [4],growth AUC [5],growth AUC [6],growth AUC [7],growth AUC [8],growth AUC [9],growth AUC [10],growth AUC [11],growth AUC [12]
O=[N+]([O-])c1ccccc1,1.03,1.01,1.01,1.07,1.07,1,0.994,1.08,1.03,1.03,0.963,1.01
CCN(CC)C(=O)/C(Cl)=C(/C)OP(=O)(OC)OC,0.978,0.942,0.953,1.08,1,0.886,0.969,0.935,0.888,0.978,1.01,0.994
OC(Cc1ccccc1Cl)(Cn1cncn1)C1(Cl)CC1 (centres undefined),0.963,0.993,0.941,0.849,0.897,1.16,1.02,0.95,1.01,0.977,1.05,0.998
O=[N+]([O-])c1ccc(O)c([N+](=O)[O-])c1,0.904,0.998,0.998,1.02,0.927,1.06,0.97,0.673,0.948,0.985,0.912,0.992
O=C(O)CCl,0.98,0.995,0.984,0.974,0.929,1.03,1.03,0.986,0.949,1.02,0.962,0.979
Clc1ccc(Cl)c(Cl)c1Cl,0.989,0.973,0.981,0.968,1.03,0.945,1.11,0.973,0.981,0.999,0.999,1.04
O=C(NCCc1ncc(C(F)(F)F)cc1Cl)c1ccccc1C(F)(F)F,1,1.01,0.988,0.964,0.875,0.999,1.01,0.985,0.96,0.996,0.987,1.01
CCOP(=S)(OCC)SCS(=O)(=O)C(C)(C)C,0.991,1.01,0.966,1.08,0.964,1.02,1.03,0.979,1.02,0.986,1.02,0.984
O=CNC(N1CCN(C(NC=O)C(Cl)(Cl)Cl)CC1)C(Cl)(Cl)Cl (centres undefined),0.946,0.975,0.935,0.881,0.658 (active),0.873,1.06,1.01,0.914,0.948,0.934,0.982
COC(=O)C1(O)c2ccccc2-c2ccccc21,0.939,0.966,1.01,0.95,0.911,1.07,1,0.988,1.03,0.993,1,1
COP(=O)(OC)O/C(=C/Br)c1ccc(Cl)cc1Cl,1.01,0.981,1,1,1.07,0.885,1.01,1.03,0.883,0.963,1.02,1
CCCOCCN(C(=O)CCl)c1c(CC)cccc1CC,0.988,0.963,0.985,1.02,0.945,0.927,1.12,1.02,0.848,0.942,0.947,0.952

# From the supplement of paper PMC12669032
